A short description of assay [1]: qHTS for Inhibitors of the Functional Ribonucleoprotein Complex (vRNP) of Lassa (LASV) Arenavirus: LASV Primary Screen - GLuc reporter signal (AID 1347082; calls by dose curve; tested in HEK293 reporter line; also: nearly all actives have a fitted effect of over 60% in size; also: potency is read from the fitted curve at half-maximal effect; as to activity change, negative = inhibition: % is scaled to controls: 0 for no effect and ±100 for the full control effect).
Assay [2] can be described thus: qHTS for Inhibitors of the Functional Ribonucleoprotein Complex (vRNP) of Lymphocytic Choriomeningitis Arenaviruses (LCMV): Viability assay - alamar blue signal for LCMV Primary Screen (AID 1347085; calls by dose curve; tested in HEK293 reporter line; also: % is scaled to controls: 0 for no effect and ±100 for the full control effect; nearly all actives have a fitted effect of over 80% in size).
In assay [3] the target is Nucleoprotein (Lymphocytic choriomeningitis virus (strain Armstrong)) (UniProt P09992). The assay is described as follows: qHTS for Inhibitors of the Functional Ribonucleoprotein Complex (vRNP) of Lymphocytic Choriomeningitis Arenaviruses (LCMV): LCMV Primary Screen - GLuc reporter signal (AID 1347086). Also: nearly all actives have a fitted effect of over 70% in size. Also: potency is read from the fitted curve at half-maximal effect. As to activity change, negative = inhibition: % is scaled to controls: 0 for no effect and ±100 for the full control effect.
Assay [4] is described as follows: Cytotoxicity counterscreen for inhibitors of SARS-CoV-2 cell entry (AID 1645845). Also: nearly all actives have a fitted effect of over 50% in size. Also: potency is read from the fitted curve at half-maximal effect. The method in brief:
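HEK293-ACE2 cells (Expi293F stably expressing human ACE2) seeded overnight, then compound for 1 h plus 48 h at 37C. Viability as ATP content by luminescence; normalized to wells with cells and media-only wells.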

Assay [5] can be described thus: Primary qHTS to identify inhibitors of SARS-CoV-2 cell entry (AID 1645846). Also: nearly all actives have a fitted effect of over 45% in size. Also: potency is read from the fitted curve at half-maximal effect. To be noted: activity change, negative = inhibition: at 57.1 µM (top of the series) unless noted. The procedure, abridged: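 Using luciferase-reporting pseudoviruses carrying Wuhan-Hu-1 spike, the screen tracks entry into stably ACE2-expressing cells over 48 hr. Activity is expressed relative to spike particles versus particles lacking any fusion protein.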

A short description of assay [6]: Confirmatory qHTS for VERO E6 Cytotoxicity Assay: Counterscreen for SARS-CoV-2 CPE Assay (AID 1508605). Also: potency is read from the fitted curve at half-maximal effect; nearly all actives have a fitted effect of over 60% in size.
Assay [7] is described as follows: Confirmatory qHTS for activators (rescue) of SARS-CoV-2 Cytopathic Effect (CPE) (AID 1508606). Also: nearly all actives have a fitted effect of over 70% in size. Also: potency is read from the fitted curve at half-maximal effect.
Assay [8] is described as follows: Confirmatory qHTS to identify inhibitors of SARS-CoV-2 cell entry (AID 1645844). Also: potency is read from the fitted curve at half-maximal effect; nearly all actives have a fitted effect of over 45% in size. The procedure, abridged: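 HEK293-ACE2 cells were pretreated 1 h with compound, then infected with MLV-based pseudoparticles bearing C-terminally truncated Wuhan-Hu-1 spike for 48 h at 37C; luciferase luminescence normalized to spike PP and bald PP wells.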
Assay [9] can be described thus: qHTS for inhibitors of Rabies Virus screened against the NCATS CANVASS Library (AID 1347402). Also: 0% is about no effect.
Assay [10] addresses Alpha-galactosidase (Coffea arabica) (UniProt Q42656). The assay can be described thus: Counterscreen for Glucocerebrosidase Inhibitors: qHTS Assay for Coffee Bean alpha-Galactosidase at pH 4.5 (AID 957; active = well fitted curve in the direction sought with a large enough effect; an effect the other way counts as inactive or inconclusive;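 also: plate controls were enzyme alone for no effect and no enzyme for full effect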). The procedure, abridged:
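Coffee bean alpha-galactosidase 2 nM, substrate 4-MU-alpha-Gal 80 uM, pH 4.5 citrate/Tween-20, 20 min RT. Cpd titration 0.7 nM–77 uM. Stop pH 10, fluorescence 365/440 nm; Hill-equation AC50.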

The target is the same in assay [11]. The assay is described as follows: Counterscreen for Glucocerebrosidase Inhibitors: qHTS Assay for Coffee Bean alpha-Galactosidase at pH 5.9 (AID 998; active = well fitted curve in the direction sought with a large enough effect; an effect the other way counts as inactive or inconclusive;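 also: plate controls were uninhibited enzyme for no effect and no-enzyme basal signal for full effect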). The method in brief: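 Green coffee bean enzyme (2 nM) with 4-methylumbelliferyl alpha-D-galactopyranoside (80 uM) in 50 mM citric acid, 0.005% Tween-20, pH 5.9, 20 min at room temperature; compounds 0.7 nM–77 uM. Stopped at pH 10, fluorescence Ex365/Em440; Hill-fit AC50.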

Assay [12] in a line: Inducers of the Endoplasmic Reticulum Stress Response (ERSR) in human glioma: Validation (AID 504836; active = well fitted curve in the direction sought with a large enough effect; an effect the other way counts as inactive or inconclusive; also: 0% is about no effect). The procedure, abridged: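 Stably transfected U87-MG glioma cells carrying a GRP78-based luciferase sensor; 16 h compound incubation. Luminescence end-point read 10 min after Bright-Glo addition at room temperature.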
In assay [13] the target is Peroxisome proliferator-activated receptor delta (Homo sapiens) (UniProt Q03181). The assay can be described thus: qHTS assay for small molecule agonists of peroxisome proliferator-activated receptor delta signaling (AID 588534).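 Also: 0% = DMSO basal wells and 100% = positive control agonist at 10 µM.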 The method in brief:
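Fluorescence from CCF4 substrate cleavage by beta-lactamase reporter, read 2 hrs at RT, measured agonist activity. Compounds were tested with 18 hrs exposure at 37 C. Concentration-response data fitted to Hill equation.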

Assay [14] can be described thus: Validation screen for inhibitors of Lassa infection (AID 463096). Also: % is scaled to controls: 0 for no effect and ±100 for the full control effect.

Records with an inconclusive call do not appear. Active and inactive are the calls of the source. Unless noted, calls follow the shape of the full dose curve.

Alpha-galactosidase (Coffea arabica), sequence (Q42656 whole entry, looked up): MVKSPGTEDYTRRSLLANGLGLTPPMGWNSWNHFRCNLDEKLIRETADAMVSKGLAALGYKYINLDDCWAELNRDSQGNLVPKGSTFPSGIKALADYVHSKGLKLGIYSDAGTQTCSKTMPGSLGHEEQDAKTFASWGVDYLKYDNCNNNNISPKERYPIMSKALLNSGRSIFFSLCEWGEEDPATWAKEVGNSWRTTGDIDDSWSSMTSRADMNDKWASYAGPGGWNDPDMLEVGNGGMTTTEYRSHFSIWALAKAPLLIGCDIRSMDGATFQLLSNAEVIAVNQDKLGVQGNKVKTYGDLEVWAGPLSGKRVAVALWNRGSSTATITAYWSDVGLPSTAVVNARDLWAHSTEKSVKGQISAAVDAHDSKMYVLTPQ
Nucleoprotein (Lymphocytic choriomeningitis virus (strain Armstrong)), sequence (P09992 whole entry, looked up): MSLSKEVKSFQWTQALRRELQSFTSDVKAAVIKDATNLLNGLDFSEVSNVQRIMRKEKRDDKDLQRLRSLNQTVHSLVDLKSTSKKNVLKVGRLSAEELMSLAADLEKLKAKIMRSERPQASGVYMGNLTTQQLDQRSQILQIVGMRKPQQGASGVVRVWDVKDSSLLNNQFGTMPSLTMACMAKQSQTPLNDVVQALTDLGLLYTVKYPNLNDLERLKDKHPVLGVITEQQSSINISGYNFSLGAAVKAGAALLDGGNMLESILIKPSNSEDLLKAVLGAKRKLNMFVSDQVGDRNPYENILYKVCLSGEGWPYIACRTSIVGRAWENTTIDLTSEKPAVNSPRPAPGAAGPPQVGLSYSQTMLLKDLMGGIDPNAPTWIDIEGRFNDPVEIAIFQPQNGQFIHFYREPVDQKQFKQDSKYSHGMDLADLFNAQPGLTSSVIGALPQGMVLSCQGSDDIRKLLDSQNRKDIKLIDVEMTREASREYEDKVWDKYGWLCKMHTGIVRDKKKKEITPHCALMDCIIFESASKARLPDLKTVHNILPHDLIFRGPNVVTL
Peroxisome proliferator-activated receptor delta (Homo sapiens), sequence (Q03181 whole entry, looked up): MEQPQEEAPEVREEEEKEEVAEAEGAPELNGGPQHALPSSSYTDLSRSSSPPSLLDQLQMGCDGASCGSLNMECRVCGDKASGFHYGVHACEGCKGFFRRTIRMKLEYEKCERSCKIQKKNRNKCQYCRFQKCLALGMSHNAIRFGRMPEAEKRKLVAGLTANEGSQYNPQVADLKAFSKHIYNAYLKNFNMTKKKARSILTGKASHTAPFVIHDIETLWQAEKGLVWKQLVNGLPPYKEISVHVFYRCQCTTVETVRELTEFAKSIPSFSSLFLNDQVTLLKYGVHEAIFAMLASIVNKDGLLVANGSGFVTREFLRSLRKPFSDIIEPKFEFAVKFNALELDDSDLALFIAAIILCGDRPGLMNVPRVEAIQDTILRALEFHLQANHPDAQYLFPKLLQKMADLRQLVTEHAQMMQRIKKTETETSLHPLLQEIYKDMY

On to `Nc1ncn([C@@H]2O[C@H](CO)[C@@H](O)[C@@H]2O)c(=O)n1`, for which the Potency entry in assay [1], in assay [2] and in assay [3] was “inactive” in each case.

On to `NS(=O)(=O)c1ccc(Nc2nc(OCC3CCCCC3)c3[nH]cnc3n2)cc1`, for which the Potency entry in assay [1], in assay [2], in assay [3] and in assay [4] was “inactive” in each case.

Turning to `C=CC(=O)Nc1cc(NC(=O)c2ccc(C)c(NC(=O)c3ccno3)c2)cc(C(F)(F)F)c1`, the Potency result in assay [1], in assay [2] and in assay [3] was “inactive” in each case.

As to `CN(C)CC[C@H](CSc1ccccc1)Nc1ccc(S(=O)(=O)NC(=O)c2ccc(N3CCN(Cc4ccccc4-c4ccc(Cl)cc4)CC3)cc2)cc1[N+](=O)[O-]`, the Potency result in assay [1], in [2], in assay [3] and in assay [4] was “inactive” each time. The activity change, negative = inhibition in assay [5] turned out to be 1.37%.

With `COc1cc(C(C)C)c2c(c1)S(=O)(=O)N(COc1cc(=O)n3cccc(OCCN4CCCCC4)c3n1)C2=O`, the Potency result in assay [1], in assay [2], in [3] and in assay [4] was “inactive” each time. The activity change, negative = inhibition in assay [5] is -36.9%.

For the compound `COc1ccc(C2CC(c3ccccc3)=NN2c2ccc(S(N)(=O)=O)cc2)cc1` (centres undefined), the Potency entry in assay [1], in assay [2], in assay [3] and in assay [4] was “inactive” each time. Also, the activity change, negative = inhibition in [5] is -0.201%.

Turning to `Cc1cccc(Nc2nc(-c3ccncc3)cs2)c1`, the Potency entry in assay [1], in assay [2] and in assay [3] was “inactive” in each case. Also, the Potency in assay [6] was 10 µM (active); in assay [7], 0.794 µM (active); in assay [8], 4.29 µM (active); in assay [5] it was 10 µM (active).

Consider `COc1ccc(-c2cc(=O)c3c(OC)c(OC)c(OC)c(OC)c3o2)cc1`, for which the Potency entry in assay [1], in [2] and in [3] was “inactive” throughout.

Regarding `CC(=O)O[C@@]12CO[C@H]1C[C@H](O)[C@@]1(C)C(=O)[C@H](O)C3=C(C)[C@@H](OC(=O)C(O)[C@@H](NC(=O)OC(C)(C)C)c4ccccc4)C[C@@](O)([C@@H](OC(=O)c4ccccc4)[C@@H]21)C3(C)C` (some centres undefined), the Potency result in [1], in [2] and in assay [3] was “inactive” throughout.

For `COc1cc2c(Nc3ccc(NC(=O)c4ccccc4)cc3)ncnc2cc1OCCCN1CCOCC1`, the Potency result in assay [1], in [2] and in [3] was “inactive” each time. The Potency in [4] is 31.6 µM (active); in [5], 7.94 µM (active).

As to `Cc1nc(NC(=O)N2CCC[C@@H]2C(N)=O)sc1-c1csc(C(C)(C)C)n1`, the Potency entry in [1], in [2] and in [3] was “inactive” in each case.

Consider `COc1ccc(-c2oc3cc(OC)c(O)c(OC)c3c(=O)c2OC)cc1O`, for which the Potency entry in assay [1], in [2] and in assay [3] was “inactive” throughout.

With `CCn1c(C(=O)N(C2CC2)C2CC2)cc2c3c(ncn3C)c(Nc3cc(C)n(C)n3)nc21`, the Potency result in [1], in [2], in [3] and in assay [4] was “inactive” each time. Besides, the activity change, negative = inhibition in assay [5] was -14.3%.

Consider `CCN(CCO)CCCOc1ccc2c(Nc3cc(CC(=O)Nc4cccc(F)c4)[nH]n3)ncnc2c1`, for which the Potency result in assay [1], in [2], in [3] and in assay [4] was “inactive” in each case. For the same compound, in [8], the Potency is 0.681 µM (active). The activity change, negative = inhibition in assay [5] was -58.3%.

On to `O=c1[nH]nc(OCCCc2ccc(Cl)cc2)c(NCc2cccnc2)c1Br`, for which the Potency result in assay [1], in assay [2], in [3] and in assay [4] was “inactive” throughout. Besides, the activity change, negative = inhibition in [5] is -25.1%.

In the case of `COC1C(O)C(C)OC(OC2CCC3(C=O)C(CCC4C3CCC3(C)C(C5=CC(=O)OC5)CCC43O)C2)C1O` (centres undefined), the Potency result in assay [1], in assay [2] and in [3] was “inactive” in each case.

Turning to `Nc1ccc(S(=O)(=O)Nc2ncccn2)cc1`, the Potency entry in assay [1], in assay [2] and in assay [3] was “inactive” each time.

With `O=C1NC(=O)C(=Cc2ccc(-c3ccc(F)cc3)o2)S1`, the Potency entry in assay [1], in assay [2] and in assay [3] was “inactive” in each case.

Turning to `Nc1ncnc2c1nc(Cl)n2[C@@H]1O[C@H](CO)[C@@H](O)[C@@H]1O`, the Potency result in [1], in assay [2], in assay [3] and in [4] was “inactive” each time.

Take `COc1cc(OC)c(NC(=O)Nc2cc(C)on2)cc1Cl`: the Potency result in assay [1], in assay [2], in assay [3] and in [4] was “inactive” each time. Further, the activity change, negative = inhibition in assay [5] is -15.8%.

As to `COc1cc2c(c(OC)c1OC)-c1ccc(OC)c(=O)cc1[C@@H](NC=O)CC2`, in [1], the Potency was 35.5 µM (active). The Potency entry in assay [2] and in assay [3] was “inactive” in each case.

On to `COc1cc2c(oc(=O)c3cc(C)cc(OC)c32)c2c(C3OC(C)C(O)C(C)(O)C3O)ccc(O)c12` (centres undefined), for which the Potency result in [1], in [2] and in assay [3] was “inactive” in each case.

Consider `CN(Cc1nc2c(N)nc(N)nc2[nH]c1=O)c1ccc(C(=O)NC(CCC(=O)O)C(=O)O)cc1` (centres undefined), for which the Potency result in assay [1], in assay [2] and in assay [3] was “inactive” throughout.

Take `CCS(=O)(=O)N1CC(CC#N)(n2cc(-c3ncnc4[nH]ccc34)cn2)C1`: the Potency result in [1], in [2] and in assay [3] was “inactive” in each case.

Regarding `COc1c(O)cc(O)c2c(=O)cc(-c3ccccc3)oc12`, the Potency entry in [1], in assay [2] and in assay [3] was “inactive” in each case. Further, the call in [9] was inactive.

Consider `Cn1cc(-c2ccncc2)c(-c2ccc(OCc3ccc4ccccc4n3)cc2)n1`, for which the Potency in [1] and in [3] was 21.7 µM (active) throughout. In addition, the Potency entry in [2] and in assay [7] was “inactive” throughout.

For `CC=CC(C)=CC(C)C(=O)CC(O)CC1CC(=O)NC(=O)C1` (centres undefined), the Potency result in assay [1], in assay [2] and in assay [3] was “inactive” each time.

With `COc1cc2c(cc1OC)-c1cc3cc(OC)c(OC)cc3c(=O)n1CC2`, the Potency entry in assay [1], in assay [2] and in assay [3] was “inactive” throughout.

`O=C(Nc1ccccc1)c1cc([N+](=O)[O-])ccc1Cl`: the result in [10], in assay [11] and in assay [12] was inactive. For the same compound, the Potency result in [13], in assay [1] and in [2] was “inactive” in each case.

Take `CC1(C)Oc2cc3oc(-c4cc(O)cc(O)c4)cc3cc2CC1O` (centres undefined): the Potency entry in assay [1] and in assay [3] was “inactive” throughout.

With `O=c1c(-c2ccc(O)cc2)coc2cc(O)ccc12`, the compound was classed as inactive in [10] and in assay [11]. The Potency entry in [14], in assay [13], in assay [1], in assay [2], in assay [3] and in assay [4] was “inactive” throughout.

`NC(N)=Nc1nc(CSCCC(N)=NS(N)(=O)=O)cs1`: the Potency result in assay [1] and in assay [3] was “inactive” in each case.

In the case of `O=c1[nH]c(=O)n([C@H]2C[C@@H](O)[C@@H](CO)O2)cc1C(F)(F)F`, the Potency entry in assay [1] and in assay [3] was “inactive” throughout.

For the origin of these results see PubChem BioAssay (NCATS).
